Test results reported in publication PMC4336329 (PLoS ONE, 2015).
The whole screen tested about 310,000 compounds, of which about 14,000 (4.5%) showed an effect of 50% or more. The effect is printed as a negative number. The full list was thinned out, with strong results kept by preference.

Biological target: human ether-à-go-go-related gene (hERG) potassium channel (human, UniProt Q12809)
Test: primary screen, population patch clamp on CHO cells stably expressing hERG; higher = less effect of the substance
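Also: peak tail current of the secondary pulse compared with the same well before compound.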

human ether-à-go-go-related gene (hERG) potassium channel, sequence (Q12809 whole entry, looked up): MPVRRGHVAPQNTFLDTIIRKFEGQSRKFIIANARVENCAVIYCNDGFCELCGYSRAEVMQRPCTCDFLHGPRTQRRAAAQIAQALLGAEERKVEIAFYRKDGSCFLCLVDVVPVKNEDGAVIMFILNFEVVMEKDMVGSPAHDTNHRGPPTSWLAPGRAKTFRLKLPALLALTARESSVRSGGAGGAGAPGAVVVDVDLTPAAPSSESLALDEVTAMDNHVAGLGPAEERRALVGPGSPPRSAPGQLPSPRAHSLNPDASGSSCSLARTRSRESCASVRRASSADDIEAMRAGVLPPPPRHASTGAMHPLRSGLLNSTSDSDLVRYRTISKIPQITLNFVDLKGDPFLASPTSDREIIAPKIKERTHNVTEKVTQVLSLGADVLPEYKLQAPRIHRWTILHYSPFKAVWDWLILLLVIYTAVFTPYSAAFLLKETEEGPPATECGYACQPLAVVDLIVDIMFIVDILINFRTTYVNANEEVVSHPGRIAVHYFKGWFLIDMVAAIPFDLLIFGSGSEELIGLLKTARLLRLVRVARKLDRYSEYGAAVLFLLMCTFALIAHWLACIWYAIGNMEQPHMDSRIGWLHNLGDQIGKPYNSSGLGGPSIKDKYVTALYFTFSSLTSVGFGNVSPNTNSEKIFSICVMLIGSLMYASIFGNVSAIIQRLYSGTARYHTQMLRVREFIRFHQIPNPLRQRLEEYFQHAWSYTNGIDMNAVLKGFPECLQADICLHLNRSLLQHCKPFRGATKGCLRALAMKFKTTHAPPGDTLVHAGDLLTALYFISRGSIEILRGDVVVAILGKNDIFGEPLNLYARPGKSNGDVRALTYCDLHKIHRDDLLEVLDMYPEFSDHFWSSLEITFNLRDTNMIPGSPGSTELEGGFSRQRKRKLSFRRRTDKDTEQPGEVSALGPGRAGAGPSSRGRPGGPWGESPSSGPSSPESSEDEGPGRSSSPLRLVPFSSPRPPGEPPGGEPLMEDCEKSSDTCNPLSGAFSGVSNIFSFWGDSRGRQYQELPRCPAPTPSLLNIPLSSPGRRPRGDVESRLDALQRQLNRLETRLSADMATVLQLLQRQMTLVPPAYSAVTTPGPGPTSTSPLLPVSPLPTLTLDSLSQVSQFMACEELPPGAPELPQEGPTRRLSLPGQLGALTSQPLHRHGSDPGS

First: CN(C)c1ccc(NC(=O)N2CCOCC2)cc1
Second: S=C(Nc1ccccc1)N1CCOCC1
The “hERG current change (%, negative = inhibition) at 10uM” value of the first is lower: -3.34% for the first, 11.5% for the second.

Going from `Cc1ccc(-c2cc3nc(-c4ccc(Br)cc4)cc(N)n3n2)cc1` to `Brc1ccc(OCCCOc2cccc3cccnc23)cc1`, the “hERG current change (%, negative = inhibition) at 10uM” value rises from -8.51% to 6.35%.

Compared with `CCCN(CC(=O)Nc1c(C)cccc1CC)C(=O)SCC`, `CCOC(=O)c1sc(=S)n(C)c1NC(=O)c1cccc(Br)c1` is lower in “hERG current change (%, negative = inhibition) at 10uM” value: 10% for the first, 5.67% for the second.

First: CCc1cccc(NC2c3ccccc3C(=O)N2c2cccnc2)c1 (stereo not drawn)
Second: O=Cc1ccccc1OCCCOc1cccc2cccnc12
The “hERG current change (%, negative = inhibition) at 10uM” value of the first is lower: -10.2% for the first, -4.59% for the second.

Compared with `CCC(C)(C)NC(=O)C(c1ccc(OC)cc1)N(C(=O)CCC(=O)Nc1cc(C)on1)C(C)(C)C` (stereo not drawn), `CCOC(=O)c1ccc(NC(=S)NC(=O)COc2ccccc2)cc1` is higher in “hERG current change (%, negative = inhibition) at 10uM” value: -27.1% for the first, 11% for the second.

Compared with `COc1ccc(OCC(O)CNCc2ccco2)cc1` (stereo not drawn), `O=Cc1ccc(OCCCOc2cccc3cccnc23)cc1` is lower in “hERG current change (%, negative = inhibition) at 10uM” value: 1.32% for the first, -54.3% for the second.

First: COc1ccc(CCNC(=O)C2CCN(S(=O)(=O)N3CCC4(CC3)OCCO4)CC2)cc1OC
Second: CCOC(=O)N1CCN(C(=O)c2ccc(NS(C)(=O)=O)cc2)CC1
The “hERG current change (%, negative = inhibition) at 10uM” value of the first is higher: 1.93% for the first, -5.65% for the second.

First: COc1cc(C2=NOC(C(=O)Nc3ccc(C)cc3)C2)cc(OC)c1OC (stereo not drawn)
Second: COc1ccccc1C(=O)Nc1ccc2c(c1)CCCN2C(=O)c1ccccc1
The “hERG current change (%, negative = inhibition) at 10uM” value of the first is higher: -4.96% for the first, -39.8% for the second.

Compared with `CCCCOc1ccc(-n2nc(C)cc2C)nn1`, `Cc1ccc(C(=O)n2cnnc2N)cc1C` is higher in “hERG current change (%, negative = inhibition) at 10uM” value: -16.3% for the first, -0.0756% for the second.

Going from `Cn1c(SCC(=O)NC2CCCCC2)nnc1-c1ccncc1` to `CN(C)S(=O)(=O)c1cccc(NC(=S)NC2CCCCC2)c1`, the “hERG current change (%, negative = inhibition) at 10uM” value falls from 13.2% to 6.69%.

First: CC1COc2c(N3CCN(C)CC3)c(F)cc3c(=O)c(C(=O)O)cn1c23 (stereo not drawn)
Second: C[C@H]1COc2c(N3CCN(C)CC3)c(F)cc3c(=O)c(C(=O)O)cn1c23
The “hERG current change (%, negative = inhibition) at 10uM” value of the first is higher: 18.2% for the first, 11.2% for the second.

First: Cc1cc(C)c(NC(=O)c2cn3c4c(c(N5CCN(C)CC5)c(F)cc4c2=O)OCC3C)c(C)c1 (stereo not drawn)
Second: Cc1cc(C(=O)CN2C(=O)NC3(CCCC3)C2=O)c(C)n1-c1ccc2c(c1)OCO2
The “hERG current change (%, negative = inhibition) at 10uM” value of the first is lower: -51.7% for the first, -28.5% for the second.

Compared with `O=C(Cc1cccs1)Nc1ccccc1-c1nc2ccccc2[nH]1`, `C=CC(=O)N=c1sc2ccccc2n1-c1ccccc1` is lower in “hERG current change (%, negative = inhibition) at 10uM” value: 19.7% for the first, -6.08% for the second.

First: CC(C)c1nnc(NC(=O)CC(=O)Nc2ccccc2C(=O)O)s1
Second: CC(CC(=O)OCC(=O)NCc1ccc(Cl)cc1)c1ccccc1 (stereo not drawn)
The “hERG current change (%, negative = inhibition) at 10uM” value of the first is higher: 4.72% for the first, -7.65% for the second.

First: CON(C)c1nc(Oc2ccc(=O)[nH]n2)nc(N(C)C)n1
Second: C/C=C/c1ccc(OCCOc2cccc3cccnc23)c(OC)c1
The “hERG current change (%, negative = inhibition) at 10uM” value of the first is lower: -9.3% for the first, 20.3% for the second.

Going from `COCCn1c(C)cc(C(=O)CN2C(=O)NC3(CCCCCCC3)C2=O)c1C` to `COCCn1c(C)cc(C(=O)CN2C(=O)NC3(CCCCCC3)C2=O)c1C`, the “hERG current change (%, negative = inhibition) at 10uM” value rises from -59% to -27.8%.

Going from `Cc1cc(C(=O)CN2C(=O)NC3(CCCCC3)C2=O)c(C)n1C` to `Cc1cc(C(=O)CN2C(=O)NC3(CCCCC3)C2=O)c(C)n1-c1ccc2c(c1)OCO2`, the “hERG current change (%, negative = inhibition) at 10uM” value falls from -10.3% to -56.4%.

First: CCCC1(CCC)NC(=O)N(CC(=O)c2cc(C)n(-c3ccc4c(c3)OCO4)c2C)C1=O
Second: Cc1nn(CC(=O)NCc2ccc(C(=O)O)cc2)c(C)c1[N+](=O)[O-]
The “hERG current change (%, negative = inhibition) at 10uM” value of the first is lower: 5.65% for the first, 21.5% for the second.

First: CCOC(=O)c1cc(C)[nH]c(=S)c1C#N
Second: CCCN(CC1CC1)C(=S)NC(=O)c1ccccc1Br
The “hERG current change (%, negative = inhibition) at 10uM” value of the first is lower: -23.4% for the first, -4.58% for the second.

Compared with `CC(=O)NC(Cc1cccc(F)c1)C(=O)NC1CCN(C(=O)c2ccc(C)cc2)CC1` (stereo not drawn), `CC(=O)NC(Cc1ccc(F)c(F)c1)C(=O)NC1CCN(C(=O)c2ccc(C)cc2)CC1` (stereo not drawn) is lower in “hERG current change (%, negative = inhibition) at 10uM” value: 33% for the first, -12.9% for the second.

Compared with `CC(=O)NC(Cc1ccc(F)c(F)c1)C(=O)NC1CCN(c2nnnn2-c2ccccc2)CC1` (stereo not drawn), `CC(=O)NC(Cc1cccc(F)c1)C(=O)NC1CCN(c2nnnn2-c2ccccc2)CC1` (stereo not drawn) is higher in “hERG current change (%, negative = inhibition) at 10uM” value: -54.6% for the first, -5.71% for the second.

Compared with `CC(=O)NC(Cc1ccc(F)cc1)C(=O)NC1CCN(c2nnnn2-c2ccccc2)CC1` (stereo not drawn), `CC(=O)NC(Cc1ccc(F)c(F)c1)C(=O)NC1CCN(C(=O)c2ccc(Cl)cc2)CC1` (stereo not drawn) is lower in “hERG current change (%, negative = inhibition) at 10uM” value: -41% for the first, -56.9% for the second.

First: O=C(Nc1ccc(Br)cc1)C1CCCN(C2=NS(=O)(=O)c3ccccc32)C1 (stereo not drawn)
Second: O=C(Nc1ccc(Cl)cc1)C1CCCN(C2=NS(=O)(=O)c3ccccc32)C1 (stereo not drawn)
The “hERG current change (%, negative = inhibition) at 10uM” value of the first is higher: -29.1% for the first, -60% for the second.

First: O=C(Nc1ccc(F)c(Cl)c1)C1CCCC1
Second: O=C(Nc1ccc(F)c(Cl)c1)C1CCCN(c2cnccn2)C1 (stereo not drawn)
The “hERG current change (%, negative = inhibition) at 10uM” value of the first is higher: 25.2% for the first, -24.9% for the second.

First: Cc1ccc(NC(=O)C2CCCN(C3=NS(=O)(=O)c4ccccc43)C2)c(O)c1 (stereo not drawn)
Second: O=C(Nc1ccc(F)c(Cl)c1)C1CCCN(C2=NS(=O)(=O)c3ccccc32)C1 (stereo not drawn)
The “hERG current change (%, negative = inhibition) at 10uM” value of the first is higher: -33.6% for the first, -63% for the second.

First: COCCn1c(-c2ccc(Cl)cc2Cl)nc2c(c(=O)c3ccccc3n2C)c1=O
Second: O=c1cc[nH]c2c1ccc1cccnc12
The “hERG current change (%, negative = inhibition) at 10uM” value of the first is lower: -8.66% for the first, 21.5% for the second.

Going from `C=CCc1ccc(OCCOCCOc2cccc3cccnc23)c(OC)c1` to `C/C=C/c1ccc(OCCOCCOc2cccc3cccnc23)c(OC)c1`, the “hERG current change (%, negative = inhibition) at 10uM” value falls from -29.3% to -50.5%.

First: CCc1ccc(S(=O)(=O)NCc2cn3ccsc3n2)s1
Second: N/C(=N\OC(=O)c1ccc2ccccc2c1)c1cccc([N+](=O)[O-])c1
The “hERG current change (%, negative = inhibition) at 10uM” value of the first is higher: 6.83% for the first, 5.05% for the second.

For `C#CCOCCOCCOCCNc1nc(N2CCN(C(=O)Cn3cc(CCC[NH+]=C(N)N)nn3)CC2)nc(N2CCN(C(=O)[C@H](CCCC[NH3+])n3cc(CCCC)nn3)CC2)n1.[Cl-]`, the “hERG current change (%, negative = inhibition) at 10uM” value was 7.39%.
